Screening results (PubChem)
An excerpt weighted towards active compounds, which were near 7.4% of everything screened.
SMN2 splice up: SMN2 splice variant enhancement; HEK293 SMN2-luciferase splicing reporter, luminescence, 30-36 h; 210,000 tested, 2.8% active; Potency, µM (titrated, usually from 46.1 µM), for the others: at the highest dose activity change, positive = activation, usual class: activators; note: % of control where 0% means no effect; nearly all actives have a fitted effect of over 55% in size
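HEK293 cells carry an SMN2 minigene-luciferase reporter in which exon 7 inclusion puts luciferase in frame. Cells were seeded at 2000 cells/well, attached for 10-12 hours, then exposed to compounds for 30-36 hours at 37C before ONE-Glo luminescence.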
FLuc counter: firefly luciferase modulation, counter-screen for miR-21 project. P08659. purified FLuc, Km substrates, luminescence inhibition. Potency, µM (series often up to 57.5 µM), inactives show top-dose activity change, negative = inhibition, hits mostly inhibitors. 360,000 tested, 6.9% active;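 note: plate controls were vehicle for no effect and reference inhibitor for full effect; nearly all actives have a fitted effect of over 55% in size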
Target sequence (P08659 whole entry, looked up): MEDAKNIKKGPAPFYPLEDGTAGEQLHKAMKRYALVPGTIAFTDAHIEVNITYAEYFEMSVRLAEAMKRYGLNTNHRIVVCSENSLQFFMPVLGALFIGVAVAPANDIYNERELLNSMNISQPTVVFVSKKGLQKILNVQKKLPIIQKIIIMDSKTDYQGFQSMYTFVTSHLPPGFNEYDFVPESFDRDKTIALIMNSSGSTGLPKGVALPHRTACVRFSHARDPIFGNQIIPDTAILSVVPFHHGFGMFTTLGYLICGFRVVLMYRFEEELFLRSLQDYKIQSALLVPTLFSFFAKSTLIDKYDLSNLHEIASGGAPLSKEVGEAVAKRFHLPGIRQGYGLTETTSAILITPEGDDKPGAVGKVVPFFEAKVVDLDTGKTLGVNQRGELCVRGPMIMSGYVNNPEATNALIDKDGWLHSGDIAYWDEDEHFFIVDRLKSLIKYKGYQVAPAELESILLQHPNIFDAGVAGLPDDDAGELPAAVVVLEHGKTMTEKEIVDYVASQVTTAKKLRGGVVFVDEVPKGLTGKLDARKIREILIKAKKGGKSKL
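Biochemical qHTS of compounds, final roughly 60 µM downward over six points, against 10 nM purified firefly luciferase using Km concentrations of substrates (10 uM D-luciferin, 10 uM ATP) in Tris acetate pH 7.5 buffer; luminescence output.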
ELG1 genotox: inducers of genotoxicity in HEK293T ELG1-luciferase cells. HEK293T ELG1-luciferase reporter, luminescence, 16 h. AID 504466. 330,000 tested, 1.3% active. Potency, µM (titrated, usually from 46 µM), for the others: at the top dose activity change, positive = activation, actives largely listed as activators; note: % of control where 0% means no effect; nearly all actives have a fitted effect of over 60% in size
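Genotoxic stress is detected as increased luminescence from luciferase-tagged ELG1 in HEK293T cells, measured with ONE-Glo after a 16 hr treatment at 37 °C.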
Rab9 promoter act: activates the Rab9 promoter; Huh7 Rab9 promoter-luciferase reporter, luminescence, 24 h; Potency, µM (series often up to 9.22 µM), without a hit: at the highest dose activation, negative = inhibition, most hits filed as activators; 320,000 tested, 2.8% active; AID 485297; note: % of control where 0% means no effect; nearly all actives have a fitted effect of over 60% in size
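Stable Rab9-luc Huh7, 1500 cells/well, 2 h settle; cmpd in DMSO, 24 h, 37 °C/5% CO2; luciferase reagent 10 min RT; luminescence.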
NPC1 promoter act: activators of NPC1 promoter; Huh7 NPC1 promoter luciferase reporter, 24 h; Potency, µM (doses to about 9.22 µM), inactives show at the top dose activation, hits mostly activators; 320,000 tested, 2.4% active; AID 485313; note: % of control where 0% means no effect; nearly all actives have a fitted effect of over 60% in size
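Cells: Huh7 expressing luciferase under the NPC1 promoter, 1500/well. Seeded 2 h, compound added, incubated 24 h at 37 °C. Luciferase reagent, 10 min ambient, then luminescence.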
Active calls of the source: *; ? = inconclusive; . = not tested or not shown; [ ] = dose if it differs, or a comment. Calls come from the whole dose curve; as a rule, active = well fitted curve in the direction sought with a large enough effect; inconclusive = small, poorly fitted or top-dose-only effect, or another doubt; inactive = no such curve, though single readings can be large; an effect the other way counts as inactive or inconclusive. Potency is the fitted concentration of half-maximal effect.

SMILES	SMN2 splice up	FLuc counter	ELG1 genotox	Rab9 promoter act	NPC1 promoter act
COc1cccc2sc(Nc3nnc(-c4ccc(F)cc4)o3)nc12	6%	24µM*	?	-9%	-3%
COC(=O)CCCC1=CC2=C(c3ccccc3)C(=O)C(C)(OC(=O)C3CCCC3)C(=O)C2=CO1 (stereo not drawn)	-6%	.	.	.	.
CO/N=C(/C(=O)N[C@@H]1C(=O)N2C(C(=O)O)=C(COC(N)=O)CS[C@H]12)c1ccco1	14%	.	.	.	.
Cc1ccc(S(=O)(=O)N2CCN(c3nccnc3C#N)CC2)cc1	.	0%	1%	10%	-3%
CCOC(=O)c1cnc2cc3c(cn2c1=O)CCCC3	16%	24µM*	28%	3.2µM*	?
CCc1ccc(-c2nc3cc(NC(=O)c4cc5ccccc5cc4OC)ccc3o2)cc1	-2%	-15%	.	.	.
Cc1cccc(N2CCN(C(=O)CCc3c(C)nc4ncnn4c3C)CC2)c1C	-32%	3%	.	.	.
COc1cc(SC)ccc1C(=O)Nc1cccc(C)n1	11µM*	3.4µM*	?	2µM*	?
O=C(CCCC(=O)N(CC(=O)NC1CCCCC1)Cc1ccc2c(c1)OCO2)Nc1ccccn1	?	-2%	3%	-1%	-3%
CCOc1ccc(OCC)c(NS(=O)(=O)c2cc(-c3onc(C)c3C)ccc2OC)c1	.	4%	.	.	.
CCCN(CCC)c1ncnc2c1cnn2-c1ccc(OC)cc1	?	2.4µM*	1.2µM*	0.45µM*	0.71µM*
CCc1ccc(OC(=O)c2cccnc2)cc1	.	11µM*	0%	0%	-4%
CCn1nc(C(=O)Nc2ccc(S(=O)(=O)Nc3nccs3)cc2)c2ccccc2c1=O	14µM*	4%	5%	1%	0%
COc1cc2cc3c(N)c(C(=O)NCc4ccco4)sc3nc2cc1OC	.	11µM*	?	?	?
O=c1n(Cc2ccccc2Cl)nc2n1-c1ccccc1SC2	.	24µM*	?	3.5µM*	?
O=C(N=Nc1c(O)[nH]c2ccccc12)c1cccc(S(=O)(=O)Nc2ccccc2Cl)c1	1%	21µM*	-3%	-2%	1%
CCC(C(=O)Nc1ccccc1C(=O)OC)n1nc(C)c2c(C)n(-c3ccc(C)cc3)nc2c1=O (stereo not drawn)	.	-17%	.	.	.
C/C(=N/NC(=O)c1cc(C2CC2)[nH]n1)c1cccs1	2.5µM*	1.5µM*	?	0.28µM*	0.35µM*
CCC1CCc2c(sc(NC(=O)c3ccco3)c2C(N)=O)C1 (stereo not drawn)	18µM*	1.3µM*	?	2.8µM*	?
O=C(Cc1coc2ccc3ccccc3c12)Nc1nnc(C2CC2)s1	.	-2%	0%	15%	3%
CN(C)c1ccc(C=Nc2ccccc2C(N)=O)cc1	13µM*	1.5µM*	10µM*	0.79µM*	3.2µM*
COc1cccc(NC(=O)CC(=O)Nc2ccc3nc4n(c(=O)c3c2)CCCCC4)c1	-3%	-18%	.	.	.
COc1ccc(Cl)cc1C(=O)Nc1ccc2oc(-c3ccc(C(C)(C)C)cc3)nc2c1	-5%	9.5µM*	.	.	.
Cc1nnc2ccc(-c3cccc(NS(=O)(=O)c4cc(F)ccc4F)c3)nn12	.	0%	2%	1%	-13%
O=C(Cn1cc(C(F)(F)F)ccc1=O)N1CCc2ccccc21	.	.	2%	.	.
SMILES	SMN2 splice up	FLuc counter	ELG1 genotox	Rab9 promoter act	NPC1 promoter act
CCOc1ccc(NC(=O)c2cccc3c2C(=O)N(Cc2cccnc2)C3)cc1	18%	8.5µM*	?	5%	1%
O=C(CSc1ccccc1)Nc1ccc2c(c1)OCCO2	.	2.4µM*	1.6µM*	0.63µM*	0.89µM*
O=C(/C=C/c1ccccc1Cl)c1ccccc(=O)c1O	-111%	?	-19%	-4%	-2%
O=C(NCc1cccc(Cl)c1)c1cccn1-c1nnc(N2CCCC2)s1	.	-16%	.	.	.
O=C(NCc1cccs1)Nc1ccc2c(c1)OCO2	14µM*	17µM*	?	3.5µM*	?
CC(=O)c1c(C)[nH]c2ccccc2c1=O	4%	2%	0%	1%	-3%
COc1ccc(C(=O)OCC(=O)c2ccc3c(c2)NC(=O)CO3)cc1S(=O)(=O)N1CCOCC1	.	.	0%	.	.
COC(=O)CSc1nc(-c2cccs2)ccc1C#N	14µM*	?	8.2µM*	2.2µM*	1.8µM*
C=CCn1c(C)cc(C(=O)COC(=O)c2ccc(N)c([N+](=O)[O-])c2)c1C	13µM*	3µM*	2.6µM*	1.3µM*	4µM*
COc1ccc(/C(N)=N/OC(=O)Cc2cccs2)cc1OC	23%	24µM*	12%	6%	11%
Brc1ccc(-c2cn3cccnc3n2)cc1	7.9µM*	8.5µM*	2.9µM*	2.2µM*	?
Cc1ccc2oc(C(=O)N3CCN(c4cccc(C)n4)CC3)c(C)c2c1	.	?	10%	21%	6%
COc1cccc(C(=O)NCC2OCCc3ccccc32)c1 (stereo not drawn)	28%	?	.	.	.
CCOc1ccc(NCc2cccn2-c2nnc(N3CCC(C(=O)NCc4ccccc4Cl)CC3)s2)cc1	-46%	-5%	.	.	.
CCOCCCn1c(=S)[nH]c2cc(C(=O)NCCc3ccccc3)ccc2c1=O	.	1%	?	27%	16%
COc1ccc(C(=O)Nc2ccc(-c3n[nH]c(=S)o3)cc2)cc1	.	3µM*	?	?	29%
CC(C)(C)c1ccc(C(=O)N2CCC(C(=O)NCc3ccco3)CC2)cc1	2.5µM*	-18%	6%	11%	10%
Cc1cccc(-c2nc(C#N)c(N3CCCCC3)o2)c1	.	13µM*	?	?	?
CC(=O)c1ccc(NC(=O)c2noc3c2CCC3)cc1	?	12µM*	-9%	?	0.79µM*
COc1cccc(C(=O)Nc2nnc(-c3ccc(OC)cc3OC)s2)c1	.	-10%	?	6%	-1%
O=C(Nc1cccc(C(F)(F)F)c1)c1cc(-c2ccc(Cl)cc2)on1	-9%	4%	.	.	.
CCCCc1cc(=O)oc2c(C)c(OCC(=O)NCC3CCC(C(=O)O)CC3)ccc12 (stereo not drawn)	.	-2%	12%	-3%	2%
COc1ccc(/C=N/Nc2cc(C)nc(N)n2)cc1	?	19µM*	17%	7%	11%
COC(=O)c1ccc(NC(=O)CCc2c(C)nn(-c3ccc(N4CCOCC4)nn3)c2C)cc1	.	19µM*	.	.	.
CCSc1nc(N)c2c3c(sc2n1)CN(C)CC3	13%	?	16%	1%	10%
Nc1nc(CSc2n[nH]c(-c3ccccc3)n2)nc(Nc2ccccc2)n1	-35%	-10%	-18%	-1%	-2%
CN1CCN(NC(=O)c2cccc(F)c2)CC1	-9%	3%	1%	1%	2%
COc1cc(C(=O)Nc2cccc(-c3nc4cc(C)cc(C)c4o3)c2)cc(OC)c1OC	-16%	5.4µM*	-6%	-3%	-3%
COC(=O)c1ccc(NC(=O)CSc2ccccc2)cc1	17%	27µM*	?	?	19%
